# Measured values as given in PubChem BioAssay (NCATS).
# Records with an inconclusive call do not appear. Calls of active or inactive are those of the source. Unless noted, calls follow the shape of the dose curve; as a rule, active = well fitted curve in the direction sought with a large enough effect; inconclusive = small, poorly fitted or top-dose-only effect, or another doubt; inactive = no such curve, though single readings can be large; an effect the other way counts as inactive or inconclusive.
# What was measured:
# [1] = Confirmation and Secondary Assay for Modulators of Hemoglobin Beta Chain Splicing at IVS2 654 locus (AID 910);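 also: HeLa cells stably carrying EGFP split by mutant beta-globin IVS2-654 intron; % of control where 0% means no effect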
# Procedure, shortened: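 HeLa cells stably expressing EGFP interrupted by β-globin IVS2-654 intron, seeded overnight in Opti-MEM/2% FCS, then treated 2 days at 37 °C. Restored splicing read as total peak GFP intensity per well by laser scanning cytometry (488 nm excitation, 500–520 nm emission); 500 nM antisense PNA as control.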
# [2] = Confirmation and Secondary Assay for Modulators of Hemoglobin Beta Chain Splicing at IVS2 705 locus (AID 930);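 also: HeLa cells stably expressing the EGFP-705 splicing reporter; GFP fluorescence per well restored by corrected splicing of the IVS2-705 intron in EGFP; % of control where 0% means no effect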
# Procedure, shortened: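 HeLa EGFP-705 reporter; 500 cells/well, o/n 37C 5% CO2; cpd 2 d; 488 ex/500-520 em laser scan; total peak GFP intensity/well. Ref: 500 nM […] antisense PNA.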
# [3] = qHTS Assay for Lipid Storage Modulators (AID 1519; calls by dose curve; as to activity change, negative = inhibition: % is scaled to controls: 0 for no effect and ±100 for the full control effect); settings: Drosophila S3 cells, BODIPY lipid droplet/cell ratio, laser cytometry, cells loaded with oleic acid
# Procedure, shortened: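 Cells seeded at 5,000 per well were treated with compounds over a concentration series and loaded with oleic acid (400 uM, as added). Lipid droplet fluorescence (488 nm excitation, 500-530 nm channel) was read by laser-scanning cytometry and normalized to 20 uM Triacsin C.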
# [4] = target: Ubiquitin carboxyl-terminal hydrolase 1 (Homo sapiens) (UniProt O94782); test: Inhibitors of USP1/UAF1: Pilot qHTS (AID 504865); also: nearly all actives have a fitted effect of over 35% in size; also: potency is read from the fitted curve at half-maximal effect;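 as to activity change, negative = inhibition: rhodamine fluorescence freed from ubiquitin-rhodamine substrate followed over time; top concentration of the series differs between compounds; % is scaled to controls: 0 for no effect and ±100 for the full control effect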
# Procedure, shortened: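 Enzyme-free wells gave the negative control, while test wells held 1nM USP1/UAF1 preincubated with compound for 15 min at room temperature. Ub-Rho at 150nM final started the reaction, and fluorescence at 480/540 nm was recorded kinetically.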
# [5] = target: Cytochrome P450 3A4 (Homo sapiens) (UniProt P08684); test: qHTS Assay for Inhibitors and Substrates of Cytochrome P450 3A4 (AID 884); also: nearly all actives have a fitted effect of over 50% in size; also: potency is read from the fitted curve at half-maximal effect; as to activity change, negative = inhibition: % is scaled to controls: 0 for no effect and ±100 for the full control effect
# Procedure, shortened: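 20 nM human CYP3A4 with 25 uM Luciferin-PPXE (at KM) in 200 mM KPO4, preincubated 10 min with compound; NADPH regeneration started a 60 min RT reaction. Luciferin detected by luminescence, normalized to 57 uM ketoconazole as full inhibition.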
# [6] = target: Cytochrome P450 3A4 (Homo sapiens) (UniProt P08684); test: qHTS Assay for Activators of Cytochrome P450 3A4 (AID 885); also: nearly all actives have a fitted effect of over 65% in size
# Procedure, shortened: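 Quantitative HTS format: compounds preincubated with 20nM human CYP3A4 and Luciferin-PPXE substrate at KM, reaction started by NADPH regeneration, stopped after 60 min, luciferase luminescence read 20 min later.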
# [7] = target: Cytochrome P450 2D6 (Homo sapiens) (UniProt P10635); test: qHTS Assay for Inhibitors and Substrates of Cytochrome P450 2D6 (AID 891); also: potency is read from the fitted curve at half-maximal effect; nearly all actives have a fitted effect of over 60% in size
# Procedure, shortened: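 Human CYP2D6 (5 nM) with 30 uM Luciferin-ME EGE (at Km) in 100 mM KPO4, compound preincubated 10 min, then NADPH regeneration system for 60 min at room temperature. Luciferin read by luminescence; normalized to 1.43 uM quinidine.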
# [8] = target: Alpha-galactosidase (Coffea arabica) (UniProt Q42656); test: Counterscreen for Glucocerebrosidase Inhibitors: qHTS Assay for Coffee Bean alpha-Galactosidase at pH 4.5 (AID 957);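 also: plate controls were enzyme alone for no effect and no enzyme for full effect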
# Procedure, shortened: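 Coffee bean alpha-galactosidase 2 nM, substrate 4-MU-alpha-Gal 80 uM, pH 4.5 citrate/Tween-20, 20 min RT. Cpd titration 0.7 nM–77 uM. Stop pH 10, fluorescence 365/440 nm; Hill-equation AC50.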
# [9] = target: Alpha-galactosidase (Coffea arabica) (UniProt Q42656); test: Counterscreen for Glucocerebrosidase Inhibitors: qHTS Assay for Coffee Bean alpha-Galactosidase at pH 5.9 (AID 998);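 also: plate controls were uninhibited enzyme for no effect and no-enzyme basal signal for full effect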
# Procedure, shortened: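 Green coffee bean enzyme (2 nM) with 4-methylumbelliferyl alpha-D-galactopyranoside (80 uM) in 50 mM citric acid, 0.005% Tween-20, pH 5.9, 20 min at room temperature; compounds 0.7 nM–77 uM. Stopped at pH 10, fluorescence Ex365/Em440; Hill-fit AC50.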
# [10] = target: DNA dC->dU-editing enzyme APOBEC-3G (Homo sapiens) (UniProt Q9HC16); test: qHTS for inhibitors of Vif-A3G interactions: Validation (AID 588379); also: 0% is about no effect
# Procedure, shortened: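 HeLa cells stably expressing Vif and A3G-eYFP, 700 cells/well, incubated overnight at 37 deg C, then exposed to compound overnight at 37 deg C. Inhibition of Vif-mediated degradation read as increased yellow fluorescence (Ex 488/Em 500-530) by laser-scanning cytometry.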
# [11] = measured here: cell count channel max response
# [12] = measured here: lipid channel max response
# Ubiquitin carboxyl-terminal hydrolase 1 (Homo sapiens), sequence (O94782 whole entry, looked up): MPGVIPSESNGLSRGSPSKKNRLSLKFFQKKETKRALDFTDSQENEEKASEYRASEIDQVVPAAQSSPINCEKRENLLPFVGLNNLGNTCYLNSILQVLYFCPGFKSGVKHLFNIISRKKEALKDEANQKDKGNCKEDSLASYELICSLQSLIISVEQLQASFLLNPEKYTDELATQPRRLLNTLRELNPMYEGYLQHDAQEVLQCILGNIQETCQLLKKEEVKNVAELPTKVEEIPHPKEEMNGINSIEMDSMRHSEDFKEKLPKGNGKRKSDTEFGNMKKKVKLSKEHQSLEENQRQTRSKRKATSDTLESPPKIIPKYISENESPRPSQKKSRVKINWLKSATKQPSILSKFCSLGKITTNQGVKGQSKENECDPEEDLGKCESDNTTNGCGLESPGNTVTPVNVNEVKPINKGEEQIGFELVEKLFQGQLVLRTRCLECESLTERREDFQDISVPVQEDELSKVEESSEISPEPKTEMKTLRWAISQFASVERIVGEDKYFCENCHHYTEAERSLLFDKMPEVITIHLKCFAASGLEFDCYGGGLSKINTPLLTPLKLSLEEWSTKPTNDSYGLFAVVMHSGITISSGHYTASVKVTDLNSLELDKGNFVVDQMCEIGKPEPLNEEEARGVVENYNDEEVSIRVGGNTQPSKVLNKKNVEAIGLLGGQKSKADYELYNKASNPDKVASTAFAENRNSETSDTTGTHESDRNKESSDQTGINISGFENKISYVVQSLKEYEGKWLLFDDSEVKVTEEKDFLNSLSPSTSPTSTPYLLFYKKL
# Cytochrome P450 3A4 (Homo sapiens), sequence (P08684 whole entry, looked up): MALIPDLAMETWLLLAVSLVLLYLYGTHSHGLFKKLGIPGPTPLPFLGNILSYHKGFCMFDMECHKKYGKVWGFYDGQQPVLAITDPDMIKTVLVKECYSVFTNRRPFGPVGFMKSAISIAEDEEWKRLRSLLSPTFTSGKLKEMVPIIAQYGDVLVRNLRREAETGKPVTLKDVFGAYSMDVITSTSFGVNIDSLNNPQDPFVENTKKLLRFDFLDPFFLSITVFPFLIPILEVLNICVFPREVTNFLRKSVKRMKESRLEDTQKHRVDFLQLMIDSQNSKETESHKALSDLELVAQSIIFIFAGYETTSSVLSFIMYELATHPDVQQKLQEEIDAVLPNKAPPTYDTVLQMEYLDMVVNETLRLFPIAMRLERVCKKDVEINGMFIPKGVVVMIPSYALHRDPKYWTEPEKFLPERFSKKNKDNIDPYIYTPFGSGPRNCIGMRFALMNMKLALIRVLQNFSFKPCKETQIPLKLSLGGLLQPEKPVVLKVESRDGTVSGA
# Alpha-galactosidase (Coffea arabica), sequence (Q42656 whole entry, looked up): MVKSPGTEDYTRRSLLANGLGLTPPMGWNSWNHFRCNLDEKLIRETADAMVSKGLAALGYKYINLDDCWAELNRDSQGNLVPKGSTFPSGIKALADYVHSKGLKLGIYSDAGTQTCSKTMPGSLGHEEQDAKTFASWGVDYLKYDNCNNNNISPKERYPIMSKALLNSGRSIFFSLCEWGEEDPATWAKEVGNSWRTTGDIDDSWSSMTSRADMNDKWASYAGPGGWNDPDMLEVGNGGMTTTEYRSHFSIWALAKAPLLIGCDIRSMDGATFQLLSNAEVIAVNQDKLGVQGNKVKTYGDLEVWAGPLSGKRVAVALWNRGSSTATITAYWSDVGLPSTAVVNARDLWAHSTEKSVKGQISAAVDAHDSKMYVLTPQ
# DNA dC->dU-editing enzyme APOBEC-3G (Homo sapiens), sequence (Q9HC16 whole entry, looked up): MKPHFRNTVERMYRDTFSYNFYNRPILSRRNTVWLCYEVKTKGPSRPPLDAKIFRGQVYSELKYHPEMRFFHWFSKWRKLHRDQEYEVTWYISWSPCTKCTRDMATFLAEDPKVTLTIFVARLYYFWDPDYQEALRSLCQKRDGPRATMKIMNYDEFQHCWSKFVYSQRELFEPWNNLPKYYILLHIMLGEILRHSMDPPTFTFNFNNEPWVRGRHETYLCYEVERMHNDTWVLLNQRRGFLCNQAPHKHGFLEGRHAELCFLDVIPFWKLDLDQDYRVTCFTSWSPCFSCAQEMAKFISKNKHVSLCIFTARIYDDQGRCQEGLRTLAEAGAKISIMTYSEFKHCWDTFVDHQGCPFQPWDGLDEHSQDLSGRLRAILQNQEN
# Cytochrome P450 2D6 (Homo sapiens), sequence (P10635 whole entry, looked up): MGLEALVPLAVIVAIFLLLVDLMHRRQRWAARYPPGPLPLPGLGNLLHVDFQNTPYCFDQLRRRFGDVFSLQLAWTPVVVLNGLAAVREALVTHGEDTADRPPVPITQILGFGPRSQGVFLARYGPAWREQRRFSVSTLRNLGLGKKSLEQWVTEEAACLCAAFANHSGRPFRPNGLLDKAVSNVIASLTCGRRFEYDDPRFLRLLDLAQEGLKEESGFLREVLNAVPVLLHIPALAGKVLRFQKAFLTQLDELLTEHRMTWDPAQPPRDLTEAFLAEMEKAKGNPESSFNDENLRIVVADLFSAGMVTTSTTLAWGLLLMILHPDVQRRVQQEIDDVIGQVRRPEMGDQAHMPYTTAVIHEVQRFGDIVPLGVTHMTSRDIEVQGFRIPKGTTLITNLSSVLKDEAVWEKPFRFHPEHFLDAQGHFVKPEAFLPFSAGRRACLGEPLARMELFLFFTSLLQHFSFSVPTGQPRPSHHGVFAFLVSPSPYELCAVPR
compound,measurement,setting,value
O=c1cccc2n1CC1CC2CN2CCCCC12 (stereo not given),Potency,[1],inactive
same,Potency,[2],inactive
same,"activity change, negative = inhibition",[3]; at 57.5 µM (top of the series),0.982% (inactive)
same,max response,[3]; [11],1.81%
same,max response,[3]; [12],1.59%
same,Potency,[4],inactive
CNC(C)[C@H](O)c1ccccc1 (stereo not given in full),Potency,[1],inactive
same,Potency,[2],inactive
same,"activity change, negative = inhibition",[3]; at 57.5 µM (top of the series),9.2% (inactive)
same,max response,[3]; [11],21.5%
same,max response,[3]; [12],37.3%
same,Potency,[4],inactive
CCC(C)C(=O)OC1C(O)C2C(CN3CC(C)CCC3[C@]2(C)O)C2C[C@]34O[C@@]5(O)C(OC(=O)C(C)(O)C(C)O)CCC3(C)C5C(OC(C)=O)C(OC(C)=O)C4[C@@]21O (stereo not given in full),Potency,[5],inactive
same,Potency,[2],inactive
same,"activity change, negative = inhibition",[3]; at 57.5 µM (top of the series),4.38% (inactive)
same,max response,[3]; [11],24.4%
same,max response,[3]; [12],35.3%
same,Potency,[4],inactive
CC1(C)C(O)CC(=O)[C@]2(C)C1CC(=O)[C@]1(C)C2CC[C@@]2(C)C(c3ccoc3)OC(=O)C3O[C@@]321 (stereo not given in full),Potency,[6],inactive
same,Potency,[2],inactive
same,"activity change, negative = inhibition",[3]; at 57.5 µM (top of the series),-3.35% (inactive)
same,max response,[3]; [11],16.1%
same,max response,[3]; [12],14.7%
same,Potency,[4],inactive
CC1C(=O)OC2C(O)C34C5OC(=O)[C@@]3(OC3OC(=O)[C@H](O)[C@]34C(C(C)(C)C)C5O)[C@]12O (stereo not given in full),Potency,[1],inactive
same,Potency,[2],inactive
same,"activity change, negative = inhibition",[3]; at 57.5 µM (top of the series),0.291% (inactive)
same,max response,[3]; [11],13.6%
same,max response,[3]; [12],14.3%
same,Potency,[4],inactive
Cc1cc(OC(=O)N2CCCCC2)c(C(C)C)cc1[N+](C)(C)C,Potency,[1],inactive
same,"activity change, negative = inhibition",[3]; at 57.5 µM (top of the series),8.28% (inactive)
same,max response,[3]; [11],17.5%
same,max response,[3]; [12],31.1%
same,Potency,[4],inactive
CC(=O)CC1CCCCN1 (stereo not given),Potency,[5],inactive
same,Potency,[2],inactive
same,"activity change, negative = inhibition",[3]; at 57.5 µM (top of the series),4.86% (inactive)
same,max response,[3]; [11],11.3%
same,max response,[3]; [12],14.1%
same,Potency,[4],inactive
CC(=O)OC1CCC23C(=O)OC45CCC(C6=CC(=O)OC6)C4(C)CCC2C5CCC3(O)C1 (stereo not given),Potency,[5],inactive
same,Potency,[2],inactive
same,"activity change, negative = inhibition",[3]; at 57.5 µM (top of the series),-4.87% (inactive)
same,max response,[3]; [11],6.6%
same,max response,[3]; [12],2.69%
same,Potency,[4],inactive
CNC(=O)O/N=C(/C)SC,Potency,[5],inactive
same,Potency,[2],inactive
same,"activity change, negative = inhibition",[3]; at 57.5 µM (top of the series),3.26% (inactive)
same,max response,[3]; [11],16.3%
same,max response,[3]; [12],20.1%
same,Potency,[4],inactive
CNC(=O)Oc1ccc2c(c1)[C@@]1(C)CCN(C)[C@@H]1N2C,Potency,[7],0.631 µM (active)
same,outcome,[8],inactive
same,outcome,[9],inactive
same,"activity change, negative = inhibition",[3]; at 25.7 µM (top of the series),-1.12% (inactive)
same,max response,[3]; [11],-3.51%
same,max response,[3]; [12],-6.16%
same,Potency,[4],inactive
CCC12C=CCN3CCC4(c5ccc(OC)cc5N(C)C4[C@@](O)(C(=O)OC)C1OC(C)=O)C32 (stereo not given in full),Potency,[6],inactive
same,Potency,[2],inactive
same,"activity change, negative = inhibition",[3]; at 57.5 µM (top of the series),1.88% (inactive)
same,max response,[3]; [11],13.3%
same,max response,[3]; [12],25%
same,Potency,[4],inactive
CCN1C[C@@]2(C)CC[C@@H](OC)[C@@]34C2C(O)[C@@]2(OCO[C@]25CC(OC)C2C[C@@]3(O)C5C2O)C14 (stereo not given in full),Potency,[6],inactive
same,Potency,[1],inactive
same,Potency,[2],inactive
same,"activity change, negative = inhibition",[3]; at 57.5 µM (top of the series),2.86% (inactive)
same,max response,[3]; [11],1.33%
same,max response,[3]; [12],4.66%
same,Potency,[4],inactive
CC1(C)C(O)CC(O)[C@]2(C)C1CC(O)[C@]1(C)C2CC[C@@]2(C)C(c3ccoc3)CC3OC312 (stereo not given in full),Potency,[6],inactive
same,Potency,[1],inactive
same,Potency,[2],inactive
same,"activity change, negative = inhibition",[3]; at 57.5 µM (top of the series),-10.5% (inactive)
same,max response,[3]; [11],-11.5%
same,max response,[3]; [12],-19.8%
same,Potency,[4],inactive
NCC(=O)c1ccccc1,Potency,[6],inactive
same,Potency,[2],inactive
same,"activity change, negative = inhibition",[3]; at 57.5 µM (top of the series),8.66% (inactive)
same,max response,[3]; [11],23.8%
same,max response,[3]; [12],35.4%
same,Potency,[4],inactive
O=C(NC(=O)c1ccccc1Cl)Nc1ccc(OC(F)(F)F)cc1,Potency,[1],inactive
same,Potency,[2],inactive
same,"activity change, negative = inhibition",[3]; at 57.5 µM (top of the series),8.39% (inactive)
same,max response,[3]; [11],0.34%
same,max response,[3]; [12],9.8%
same,Potency,[4],inactive
CC1=C2C3OC(=O)C(C)C3CC[C@@]2(C)C=CC1=O (stereo not given in full),Potency,[6],inactive
same,Potency,[2],inactive
same,"activity change, negative = inhibition",[3]; at 57.5 µM (top of the series),1.14% (inactive)
same,max response,[3]; [11],15.1%
same,max response,[3]; [12],16.8%
same,Potency,[4],inactive
CC1(C)N([O-])[N+](=O)C1(C)Br (stereo not given),Potency,[5],inactive
same,Potency,[2],inactive
same,"activity change, negative = inhibition",[3]; at 57.5 µM (top of the series),1.13% (inactive)
same,max response,[3]; [11],-4.64%
same,max response,[3]; [12],-5.74%
same,Potency,[4],inactive
COC(=O)COc1cc(Cl)c(Cl)cc1Cl,Potency,[1],inactive
same,Potency,[2],inactive
same,"activity change, negative = inhibition",[3]; at 57.5 µM (top of the series),2.27% (inactive)
same,max response,[3]; [11],13.1%
same,max response,[3]; [12],15.5%
same,Potency,[4],inactive
COc1c2c(cc3c1OCO3)C13C=CC(OC)CC1N(C2)CC3O (stereo not given),Potency,[6],inactive
same,Potency,[1],inactive
same,Potency,[2],inactive
same,"activity change, negative = inhibition",[3]; at 57.5 µM (top of the series),11.5% (inactive)
same,max response,[3]; [11],12.8%
same,max response,[3]; [12],26.7%
same,Potency,[4],inactive
COC1C(O)C(C)O[C@H](OC2CC[C@@]3(C=O)C4CC[C@]5(C)C(C6=CC(=O)OC6)CC[C@@]5(O)C4CC[C@@H]3C2)C1O (stereo not given in full),Potency,[5],inactive
same,Potency,[2],inactive
same,"activity change, negative = inhibition",[3]; at 57.5 µM (top of the series),3.31% (inactive)
same,max response,[3]; [11],21.5%
same,max response,[3]; [12],24.5%
same,Potency,[4],inactive
CC1C(=O)OC2O[C@]3(C)CC[C@H]4C(C)CCC1[C@]24OO3 (stereo not given in full),Potency,[1],inactive
same,Potency,[2],inactive
same,"activity change, negative = inhibition",[3]; at 57.5 µM (top of the series),8.3% (inactive)
same,max response,[3]; [11],8.98%
same,max response,[3]; [12],23.7%
same,Potency,[4],inactive
COc1c(CC=C(C)C)c2c(c3oc(=O)c(-c4ccc(O)cc4)c(O)c13)C=CC(C)(C)O2,Potency,[6],inactive
same,Potency,[1],inactive
same,Potency,[2],inactive
same,"activity change, negative = inhibition",[3]; at 57.5 µM (top of the series),3.02% (inactive)
same,max response,[3]; [11],14.5%
same,max response,[3]; [12],15.5%
same,Potency,[4],79.4 µM (active)
NC(=O)c1ccc(N)nc1,Potency,[5],inactive
same,Potency,[2],inactive
same,"activity change, negative = inhibition",[3]; at 57.5 µM (top of the series),2.67% (inactive)
same,max response,[3]; [11],16.6%
same,max response,[3]; [12],22.3%
same,Potency,[4],inactive
COC[C@]12CN(C=O)C3C4C(OC)C1[C@@]3(C1CC3(O)C(OC)C(O)C4(OC(C)=O)C1C3OC(=O)c1ccccc1)[C@@H](OC)CC2O (stereo not given in full),Potency,[1],inactive
same,Potency,[2],inactive
same,"activity change, negative = inhibition",[3]; at 57.5 µM (top of the series),-0.123% (inactive)
same,max response,[3]; [11],-6.49%
same,max response,[3]; [12],-7.99%
same,Potency,[4],inactive
CCC1CN2CCC1CC2C(O)c1ccnc2ccc(OC)cc12 (stereo not given),Potency,[1],inactive
same,Potency,[2],inactive
same,"activity change, negative = inhibition",[3]; at 57.5 µM (top of the series),6.54% (inactive)
same,max response,[3]; [11],2.56%
same,max response,[3]; [12],12.3%
same,Potency,[4],inactive
C=C1C/C(=C/C)C(=O)O[C@@H]2CCN3CC=C(COC(=O)[C@]1(C)O)[C@@H]23,Potency,[5],15.8 µM (active)
same,Potency,[6],inactive
same,"activity change, negative = inhibition",[3]; at 57.5 µM (top of the series),3.16% (inactive)
same,max response,[3]; [11],6.54%
same,max response,[3]; [12],10.1%
same,outcome,[10],inactive
